The results in this text go back to the supplement of paper PMC10105736.

A number with no mark means an inactive call.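 How the source made its calls: active = MAPPIT score above the 99th percentile of random reference set scores in the same batch; inactive = at or below it.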

Assay in all cases: MAPPIT interaction score (arbitrary units); higher = stronger binary interaction signal, active = hit call of the paper
One test has as its target CG9040. To be noted: MAPPIT configuration: N-N; pair source set: Finley_Y2H.
The target in a further test is CG8043. To be noted: MAPPIT configuration: N-N; pair source set: DPIM.
A further test concerns the target CG7747. To be noted: MAPPIT configuration: N-N; pair source set: Finley_Y2H.
The next test deals with CG9106. To be noted: MAPPIT configuration: N-N; pair source set: screen_2.
The target in the next test is CG8320. To be noted: MAPPIT configuration: N-C; pair source set: screen_4.
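Further: HEK293T cells with Epo stimulation, STAT-responsive firefly luciferase reporter, fold induction versus unstimulated cells divided by the larger fold induction of two negative controls lacking either bait or prey.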

B1: Bre1 (protein)
chain: MSKRSADDATGSSCLVAAAAAGQPPIKKVHFEPHLIGPVSTLEEMDIKVLEFQNKKLAQRIEQRMRTEAELRHRIEQLEKRQTQDDAVLNVVNRYWNQLNEDIRVLLQRFDAETADELENRNENEVTTSFLAQLSTWDKEELDEKLANRVQVSKRAVAKIVQVIDRLMQRNEKITHVLKGDSLASAGSGSGAGAGGEEEQQQASGDAETTTSSAGVHALEETLKQTHIEIMSENHKLQNLNTSLHEKFHTMSLKMKEYQDAHTAKETENAELKNQIDELQYDLEKIHCRNDKLENHLAEAIEKLKAYHQIYGDPNKSTNSAKTPTTTGSGGATTSVNSQLLEELQKELEEYRELANNRLQELDKLHATHRETLKEVEKLKMDIRQLPESVIVETTEYKCLQSQFSVLYNESMQIKTMLDETRNQLQTSKNQHLRQIEVMESEELIAQKKVRSEMIQMEDVLALIRKEYETLRIEFEQNMAANEQTAPINREMRHLITSLQNHNGQLKGEVQRYKRKYKDTSTDNLKLRQELADALATLEGNKLQAATGAAGEEIKQENSTGVKEENSNNVSASGQTNQTNSGNDTNVAIKEENHISAEDEADDEASGKDVKDGIKQEKLSSGDAAAAEKKDSPGPGNSTSSATNSVPVKNEKDSKDGVKGKDVKAVESETVRDLKAQLKKALNDQKEMKLLLDMYKGVSKDQRDKVQLMATEKKLRSEIEELRQQLKKLQESKREERKKLADEEALRKIKQLEEQKYELQKQMANHKPTDNSWGSGAPGTANYTRPFVGSHEEEALLNEMEVTGQAFEDMQEQNSRLIQQLREKDDANFKLMSERIKANQLHKLLREEKTVLEDQMATATTQIEAMHIVLRKLEEKERSLQATVASIEKELMLRQQAMEMHKRKAIESAQSAADLKLHLEKYHAQMKEAQQVVAEKTSSLEAEAYKTKRLQEELAQFKRKAERMKKMEMSGTTIDEVMIEEIREYKETLTCPSCKVKRKDAVLSKCFHVFCYDCLRTRYETRQRKCPKCNCAFGANDYHRLYLQ
Take B1: the MAPPIT interaction score with CG9040 was -0.0702.

B2: RasGAP1 (protein)
chain: MLLKKKRYMFDERDDNNINSPVAVEPSSNNNKMADTREVRIEEQLKVKIGEAKNLSSRNAANTSCSTQGTRDVYCTIALDQEEICRTPTIERTLTPFFGEEHQFKIPRRFRYLTIYLWDRDMKQDKPIGKIAIKREELHMYNHKDHWFSLRPVDQDSEVQGMVNVEVAFTEAQQTQSLSEGIDLGQHTLRHHQNLPHHSHQQRAHLNDYKENSELSNIQRASAAAASSSSAAMTLKTRAAGLFGHVHHPPSQTQHFPIINTTSTSSDQLSNWKSHGRFVGVTIKVPACVDLAKKQGTCDPFVVCTAHYSNKHQVTRRTKQRKKTVDPEFDEAMYFDLHIDADAGSTNTTGSNKSAGSLESSANKGYSIYPVGGADLVEIVVSVWHDAHGAMSDKVFLGEVRLPMLNKQEQQAVNPSAWYYLQPRSMTHSSRSLNATPRSCATPPGTRLSVDSTIGSLRLNLNYTADHVFPLATYDDLMNLLLESVDQRPITVSAVSILGELVSGKTEVAQPLVRLFTHTERIAPIIKALADHEISHLTDPTTIFRGNTLVSKMMDEAMRLSGLHYLHQTLRPVLSQIVAEKKPCEIDPSKIKDRSAVDTNLHNLQDYVERVFEAITKSADRCPKVLCQIFHDLRECAGEHFPSNREVRYSVVSGFIFLRFFAPAILGPKLFDLTTERLDAQTSRTLTLISKTIQSLGNLVSSRSSQQTCKEEFTVELYKKFCTEQHVDAVKHFLEVISTPSHASSSVHPAAAAATPLEPVLLKEGLMTKYPTSRKRFGRQFKQRHFRLTTHSLSYAKSKGKQPICDIPLQEIASVEQLKDKSFKMQNCFKIVHNDRSLIVQTTNCVEEREWFDLLHKICLMNSIRMQYFHPSAFVSGFYSCCGRSDENSPGCKKVLDKTMDYFQMDLVTALDPALDLQRIHTLIMSNMSVLESLLDPLTYHQSLSQTQHQQHNPLVPLATDLQKHSPQAFAEFKRTIEKLREKAYAIDRDHRDYKQGITRQLKYGSRQAPIGDDNYWHMMRAAGQLNQQHHQQQQHQQQQQQQQQQQLQQFQPQPVLPQMQNVRAYPYQPATSNMNAYCLHNMQYQQQRLPFHQQQQQHHQQLQQQQSQFQPLRSHQLQRHNNNLNNNNCGNGSSSSPSSTTSSVVAAPPSTTSSSQPAPPIY
Consider B2, for which the MAPPIT interaction score with CG8043 is 0.645.

B3: Shrm (protein)
chain: MKMRNHKENGNGSEMGESTKSLAKMEPENNNKISVVSVSKLLLKDSNGANSRSSNSNASFSSASVAGSVQDDLPHHNSSSSQLGQQHGSSLDQCGLTQAGLEEYNNRSSSYYDQTAFHHQKQPSYAQSEGYHSYVSSSDSTSATPFLDKLRQESDLLSRQSHHWSENDLSSVCSNSVAPSPIPLLARQSHSHSHSHAHSHSNSHGHSHGHAHSASSSSSSNNNSNGSATNNNNNNSSESTSSTETLKWLGSMSDISEASHATGYSAISESVSSSQRIVHSSRVPTPKRHHSESVLYLHNNEEQGDSSPTASNSSQMMISEEANGEESPPSVQPLRIQHRHSPSYPPVHTSMVLHHFQQQQQQQQDYQHPSRHHTNQSTLSTQSSLLELASPTEKPRSLMGQSHSMGDLQQKNPHQNPMLGRSAGQQHKSSISVTISSSEAVVTIAPQPPAGKPSKLQLSLGKSEALSCSTPNMGEQSPTNSIDSYRSNHRLFPVSTYTEPVHSNTSQYVQHPKPQFSSGLHKSAKLPVITPAGATVQPTWHSVAERINDFERSQLGEPPKFAYLEPTKTHRLSNPALKALQKNAVQSYVERQQQQQKEEQQLLRPHSQSYQACHVERKSLPNNLSPIMVGLPTGSNSASTRDCSSPTPPPPPRRSGSLLPNLLRRSSSASDYAEFRELHQAQGQVKGPSIRNISNAEKISFNDCGMPPPPPPPRGRLAVPTRRTSSATEYAPMRDKLLLQQAAALAHQQHHPQQHRHAQPPHVPPERPPKHPNLRVPSPELPPPPQSELDISYTFDEPLPPPPPPEVLQPRPPPSPNRRNCFAGASTRRTTYEAPPPTAIVAAKVPPLVPKKPTSLQHKHLANGGGGSRKRPHHATPQPILENVASPVAPPPPLLPRARSTAHDNVIASNLESNQQKRSNSKASYLPRQSLEKLNNTDPDHGIYKLTLTSNEDLVAHTKPSYGVTGKLPNNLPDVLPLGVKLHQQPKLQPGSPNGDANVTLRYGSNNNLTGNSPTVAPPPYYGGGQRYSTPVLGQGYGKSSKPVTPQQYTRSQSYDVKHTSAVTMPTMSQSHVDLKQAAHDLETTLEEVLPTATPTPTPTPTPTPPRLSPASSHSDCSLSTSSLECTINPIATPIPKPEAHIFRAEVISTTLNTNPLTTPPKPAMNRQESLRENIEKITQLQSVLMSAHLCDASLLGGYTTPLITSPTASFANEPLMTPPLPPSPPPPLEPEEEEEQEENDVHDKQPEIEELQLMQRSELVLMVNPKPSTTDMACQTDELEDRDTDLEAAREEHQTRTTLQPRQRQPIELDYEQMSRELVKLLPPGDKIADILTPKICKPTSQYVSNLYNPDVPLRLAKRDVGTSTLMRMKSITSSAEIRVVSVELQLAEPSEEPTNLIKQKMDELIKHLNQKIVSLKREQQTISEECSANDRLGQDLFAKLAEKVRPSEASKFRTHVDAVGNITSLLLSLSERLAQTESSLETRQQERGALESKRDLLYEQMEEAQRLKSDIERRGVSIAGLLAKNLSADMCADYDYFINMKAKLIADARDLAVRIKGSEEQLSSLSDALVQSDC
As for B3, the MAPPIT interaction score with CG7747 was -0.185.

B4: bol (protein)
chain: MHKIAAAPPPSATPGGGLETPLAAPKYGTLIPNRIFVGGISGDTTEADLTRVFSAYGTVKSTKIIVDRAGVSKGYGFVTFETEQEAQRLQADGECVVLRDRKLNIAPAIKKQPNPLQSIVATNGAVYYTTTPPAPISNIPMDQFAAAVYPPAAGVPAIYPPSAMQYQPFYQYYSVPMNVPTIWPQNYQENHSPLLHSPTSNPHSPHSQSHPQSPCWSIEDLRDTLPRV
For B4, the MAPPIT interaction score with CG9106 is 3.9 (active).

B5: tap (protein)
chain: MAACYNAYSAGSQSFEFDEDDDDASFDSGYEKSFETEAQLSSRRRLDFGTPPTPAIPQPYSGGTWDAVPLSSPPAGFVGLLDTSSNHSTRSGRTLVEHLNSRATNGVFDPPLTSTPVKSPEDPNAPRPKRKYAVGKNRVTRSRSPTQVVKIKRFRRMKANDRERNRMHNLNDALEKLRVTLPSLPEETKLTKIEILRFAHNYIFALEQVLESGGSINLDLEKLQNFTLSGERITKELFDALFVNPQPYPLFGRMFPYGQGMAPLAQHQTAPASHAEQPPAMGGFQHGMDYPQQPPGFDFTGSMRFYHQQQQQPHQPHHLQPNPQQESSPQQFSQEKYDLFRGSFDAAANLHSTNLDSGIHQQSSFYSQTPPWKDYPEDQAHVHPVPHQHSYKNFAPQV
On to B5, for which the MAPPIT interaction score with CG8320 is -0.175.
